Data as given in PubChem BioAssay (Tox21).
“And” between values parts separate entries of the source, which are not always exact repeats. Equal entries are not always repeated. Inconclusive results are not listed. The source made the active and inactive calls. Unless noted, calls follow the shape of the dose curve; as a rule, active = well fitted curve in the direction sought with a large enough effect in the repeat runs; inconclusive = weak or mixed curves; inactive = no such curve, though single readings can be large; an effect the other way counts as inactive or inconclusive.

Experiments:
[1] = qHTS assay to test for compound auto fluorescence at 535 nm (green) in HEK293 cells (AID 720680)
[2] = qHTS assay to test for compound auto fluorescence at 460 nm (blue) in HEK293 cell free culture (AID 720681)
Outline: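 Blue fluorescence (Ex 405/Em 460 nm, triamterene-equivalent) was read immediately after pin transfer of compound or DMSO into medium (DMEM, 10% FBS) without cells.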

[3] = qHTS assay to test for compound auto fluorescence at 535 nm (green) in HEK293 cell free culture (AID 720682)
Outline: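 Green-channel intensity (Ex/Em 485/535 nm) was recorded from compound-treated wells containing only DMEM with 10% FBS. Fluorescein provided the equivalency standard.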

[4] = qHTS assay to test for compound auto fluorescence at 590 nm (red) in HEK293 cell free culture (AID 720683)
Outline: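 Red-channel autofluorescence of compounds in culture medium (DMEM, 10% FBS), no cells, measured at 540/590 nm. Rose Bengal sodium is the reference fluorophore for equivalence.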

[5] = qHTS assay to test for compound auto fluorescence at 590 nm (red) in HepG2 cell free culture (AID 720684)
Outline: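 Cell-free; medium MEM + 10% FBS; compound or DMSO added by pintool; read Ex 540/Em 590 nm; Rose Bengal sodium as red reference fluorophore.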

[6] = qHTS assay to test for compound auto fluorescence at 460 nm (blue) in HepG2 cell free culture (AID 720685)
Outline: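 Cell-free plates of MEM plus 10% FBS received 23 nL compound or DMSO vehicle; blue-channel (405/460 nm) intensity scored against triamterene as reference fluorophore.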

[7] = qHTS assay to test for compound auto fluorescence at 460 nm (blue) in HepG2 cells (AID 720687)
Outline: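 Blue-channel autofluorescence (Ex/Em 405/460 nm, triamterene-equivalent) was measured after 1 hr compound exposure at 37 C, 5% CO2. Cells were HepG2, plated overnight at 37 C in MEM plus 10% FBS.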

[8] = target: Glucocorticoid receptor (Homo sapiens) (UniProt P04150); experiment: qHTS assay to identify small molecule agonists of the glucocorticoid receptor (GR) signaling pathway (AID 720691; active = well fitted activation curve with a large enough effect in the signal ratio in the repeat runs, not every such curve was filed as active; the % refers to the signal ratio)
Outline: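 Agonist-mode qHTS in HeLa cells stably expressing a glucocorticoid-response-element beta-lactamase reporter. Fluorescence intensity read with FRET substrate (2 h, room temperature) after 18 h compound treatment at 37 C.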

[9] = target: Glucocorticoid receptor (Homo sapiens) (UniProt P04150); experiment: qHTS assay to identify small molecule antagonists of the glucocorticoid receptor (GR) signaling pathway (AID 720692; active = well fitted inhibition curve with a large enough effect in the signal ratio in the repeat runs, not every such curve was filed as active; the % refers to the signal ratio)
Outline: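 Inhibition of dexamethasone-driven (5 nM final) beta-lactamase expression was measured in GRE-reporter HeLa cells over 18 h at 37C. Fluorescence was read after 2 h with the B/G FRET substrate at room temperature.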

[10] = qHTS assay to identify small molecule antagonists of the glucocorticoid receptor (GR) signaling pathway - cell viability counter screen (AID 720693); also: nearly all actives have a fitted effect of over 55% in size
[11] = qHTS assay for identifying genotoxic compounds that show differential cytotoxicity against isogenic chicken DT40 cell lines with known DNA damage response pathways - wild type cell line (AID 743012); also: nearly all actives have a fitted effect of over 60% in size; also: potency is read from the fitted curve at half-maximal effect
Outline: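 Viability by ATP luminescence (CellTiter-Glo, 30 min RT) after 40 h compound treatment at 37 C/5% CO2, using 300 parental DNA repair-proficient DT40 cells per well.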

[12] = qHTS assay for identifying genotoxic compounds that show differential cytotoxicity against isogenic chicken DT40 cell lines with known DNA damage response pathways - Rev3 mutant cell line (AID 743014); also: nearly all actives have a fitted effect of over 55% in size; also: potency is read from the fitted curve at half-maximal effect
[13] = qHTS assay for identifying genotoxic compounds that show differential cytotoxicity against isogenic chicken DT40 cell lines with known DNA damage response pathways - Rad54/Ku70 mutant cell line (AID 743015); also: nearly all actives have a fitted effect of over 60% in size; also: potency is read from the fitted curve at half-maximal effect
[14] = qHTS assay to identify small molecule antagonists of the androgen receptor (AR) signaling pathway - cell viability counter screen (AID 743033; also: nearly all actives have a fitted effect of over 45% in size)
[15] = qHTS assay to identify small molecule antagonists of the androgen receptor (AR) signaling pathway using the MDA cell line - cell viability counter screen (AID 743041; also: nearly all actives have a fitted effect of over 45% in size)
Outline: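 Viability read by CellTiter-Fluor fluorescence in the same wells as the antagonist screen, added after 15.5 h of a 16 h, 37C exposure. Human breast carcinoma MDA-kb2 AR-luc cells, compounds co-dosed with agonist R1881.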

[16] = qHTS assay to identify small molecule antagonists of the thyroid receptor (TR) signaling pathway - cell viability counter screen (AID 743064); also: nearly all actives have a fitted effect of over 50% in size; also: potency is read from the fitted curve at half-maximal effect
Outline: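 In rat pituitary GH3.TRE-Luc reporter cells co-exposed to compound and 1 nM T3 for 23.5 h, cytotoxicity was assessed with CellTiter-Fluor in the same wells, read by fluorescence.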

[17] = qHTS assay to identify small molecule antagonists of the thyroid receptor (TR) signaling pathway (AID 743065); also: nearly all actives have a fitted effect of over 55% in size; also: potency is read from the fitted curve at half-maximal effect
Outline: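 Antagonism measured as loss of luciferase signal in GH3 cells stably carrying a TRE-luciferase reporter, co-treated with compound and T3 (1 nM final) for 23.5 h at 37 C. Viability was read in the same well by CellTiter-Fluor.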

[18] = qHTS assay to test for compound auto fluorescence at 535 nm (green) in HepG2 cell free culture (AID 720686)
[19] = target: Androgen receptor (Homo sapiens) (UniProt P10275); experiment: qHTS assay to identify small molecule agonists of the androgen receptor (AR) signaling pathway using the MDA cell line (AID 743040; also: nearly all actives have a fitted effect of over 20% in size)
Outline: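 Luciferase agonist assay: 16 h compound exposure at 37C without CO2 in MDA-kb2 AR-luc cells, whose MMTV promoter responds to both AR and GR. Luminescence measured after 30 min room-temperature incubation with ONE-Glo.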
% is scaled to controls: 0 for no effect and ±100 for the full control effect.

Chain of Glucocorticoid receptor (Homo sapiens) (P04150 whole entry, looked up): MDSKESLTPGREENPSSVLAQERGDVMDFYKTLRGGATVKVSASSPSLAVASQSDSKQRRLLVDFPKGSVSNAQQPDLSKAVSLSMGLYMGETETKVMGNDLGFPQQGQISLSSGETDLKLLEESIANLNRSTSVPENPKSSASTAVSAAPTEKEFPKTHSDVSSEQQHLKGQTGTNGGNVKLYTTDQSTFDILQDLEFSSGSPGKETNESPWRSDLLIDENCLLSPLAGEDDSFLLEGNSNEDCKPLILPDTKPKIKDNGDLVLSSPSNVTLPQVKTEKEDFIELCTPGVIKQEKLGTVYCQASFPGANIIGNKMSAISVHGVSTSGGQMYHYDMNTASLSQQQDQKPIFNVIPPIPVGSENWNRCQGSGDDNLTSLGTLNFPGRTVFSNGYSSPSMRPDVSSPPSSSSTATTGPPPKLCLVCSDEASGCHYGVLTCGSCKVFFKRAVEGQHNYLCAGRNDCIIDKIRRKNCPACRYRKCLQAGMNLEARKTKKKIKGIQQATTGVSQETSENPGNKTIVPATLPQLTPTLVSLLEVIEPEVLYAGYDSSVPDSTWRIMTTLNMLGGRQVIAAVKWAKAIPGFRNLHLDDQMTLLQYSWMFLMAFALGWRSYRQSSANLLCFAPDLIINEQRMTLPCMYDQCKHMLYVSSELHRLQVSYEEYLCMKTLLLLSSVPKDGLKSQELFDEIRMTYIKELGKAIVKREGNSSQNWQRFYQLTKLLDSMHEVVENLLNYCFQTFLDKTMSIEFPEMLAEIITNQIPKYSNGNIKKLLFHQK
Chain of Androgen receptor (Homo sapiens) (P10275 whole entry, looked up): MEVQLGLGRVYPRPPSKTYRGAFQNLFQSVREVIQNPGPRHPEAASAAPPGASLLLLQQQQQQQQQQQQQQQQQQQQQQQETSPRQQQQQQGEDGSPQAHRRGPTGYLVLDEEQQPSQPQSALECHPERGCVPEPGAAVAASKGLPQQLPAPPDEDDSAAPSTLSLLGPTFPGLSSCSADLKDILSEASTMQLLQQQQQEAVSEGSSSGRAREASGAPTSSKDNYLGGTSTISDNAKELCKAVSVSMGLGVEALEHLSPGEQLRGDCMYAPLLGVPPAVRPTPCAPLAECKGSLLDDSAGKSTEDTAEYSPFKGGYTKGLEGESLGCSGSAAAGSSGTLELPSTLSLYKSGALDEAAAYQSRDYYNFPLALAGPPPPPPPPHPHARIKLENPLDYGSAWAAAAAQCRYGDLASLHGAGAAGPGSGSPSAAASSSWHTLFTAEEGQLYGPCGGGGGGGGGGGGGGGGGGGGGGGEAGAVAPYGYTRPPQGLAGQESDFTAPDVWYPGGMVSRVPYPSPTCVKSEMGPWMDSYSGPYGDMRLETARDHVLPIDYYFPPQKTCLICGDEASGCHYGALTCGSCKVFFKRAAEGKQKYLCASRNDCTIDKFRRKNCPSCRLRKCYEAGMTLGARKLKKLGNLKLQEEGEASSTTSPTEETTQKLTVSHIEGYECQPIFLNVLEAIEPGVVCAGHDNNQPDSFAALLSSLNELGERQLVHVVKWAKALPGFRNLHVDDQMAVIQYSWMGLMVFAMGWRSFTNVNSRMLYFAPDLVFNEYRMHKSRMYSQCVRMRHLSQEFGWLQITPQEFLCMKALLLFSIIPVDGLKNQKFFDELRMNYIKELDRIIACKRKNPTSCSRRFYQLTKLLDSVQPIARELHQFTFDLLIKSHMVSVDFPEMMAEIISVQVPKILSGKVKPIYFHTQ

CC(C(=O)O)c1ccc(-c2ccccc2)c(F)c1 (stereo not drawn)
inactive: outcome [1] | Potency [2] | outcome [3] | outcome [4] | outcome [5] | Potency [6] | Potency [7] | Potency [8] | Potency [9] | Potency [10] | Potency [11] | Potency [12] | Potency [13] | Potency [14] | Potency [15] | Potency [16] | Potency [17]

CC1=CCC(C(C)C)C=C1 (stereo not drawn)
inactive: outcome [1] | Potency [2] | outcome [3] | outcome [4] | outcome [5] | Potency [6] | Potency [7] | Potency [10] | Potency [11] | Potency [14] | Potency [15] | Potency [16]

CC(C)NCC(O)COc1ccc(CC(N)=O)cc1 (stereo not drawn)
inactive: outcome [1] | Potency [2] | outcome [3] | outcome [4] | outcome [5] | Potency [6] | Potency [7] | Potency [10] | Potency [11] | Potency [12] | Potency [13] | Potency [14] | Potency [15] | Potency [16] | Potency [17]

CC(C)(C)C1CCCCC1O (stereo not drawn)
inactive: outcome [1] | Potency [2] | outcome [3] | outcome [4] | outcome [5] | Potency [6] | Potency [7] | Potency [8] | Potency [9] | Potency [10] | Potency [12] | Potency [13] | Potency [14] | Potency [15] | Potency [16] | Potency [17]

CCC(=O)OC(C)(C)C1CC=C(C)CC1 (stereo not drawn)
active: Potency [12] 48.6 µM
inactive: outcome [1] | Potency [2] | outcome [3] | outcome [4] | outcome [5] | Potency [6] | outcome [18] | Potency [7] | Potency [10] | Potency [15] | Potency [16] | Potency [17]

Cc1ccc(C)o1
inactive: outcome [1] | Potency [2] | outcome [3] | outcome [4] | outcome [5] | Potency [6] | Potency [7] | Potency [8] | Potency [9] | Potency [10] | Potency [11] | Potency [12] | Potency [13] | Potency [15] | Potency [16] | Potency [17]

COc1cc(C(C)(C)C)c(O)c(C(C)(C)C)c1
inactive: outcome [1] | Potency [2] | outcome [3] | outcome [4] | outcome [5] | Potency [6] | Potency [7] | Potency [8] | Potency [9] | Potency [10] | Potency [14]
active: Potency [11] 38.6 µM | Potency [12] 27.3 µM | Potency [13] 30.6 µM

O=C1[C@H](CC[C@H](O)c2ccc(F)cc2)[C@@H](c2ccc(O)cc2)N1c1ccc(F)cc1
inactive: outcome [1] | Potency [2] | outcome [3] | outcome [4] | outcome [5] | Potency [6] | Potency [7] | Potency [10] | Potency [14] | Potency [15]

CCN1CCC[C@H]1CNC(=O)c1c(OC)ccc(Br)c1OC
inactive: outcome [1] | Potency [2] | outcome [3] | outcome [4] | outcome [5] | Potency [6] | outcome [18] | Potency [7] | Potency [10] | Potency [11] | Potency [13] | Potency [14] | Potency [15]

C[C@@H](C1=C(CCN(C)C)Cc2ccccc21)c1ccccn1
active: Potency [16] 29.8 µM | Potency [17] 26.6 µM
inactive: outcome [1] | Potency [2] | outcome [3] | outcome [4] | outcome [5] | Potency [6] | outcome [18] | Potency [7] | Potency [10] | Potency [14]

Nc1cnn([C@@H]2O[C@H](CO)[C@@H](O)[C@H]2O)c(=O)n1
inactive: outcome [1] | Potency [2] | outcome [3] | outcome [4] | outcome [5] | Potency [6] | outcome [18] | Potency [7] | Potency [14] | Potency [15] | Potency [16] | Potency [17]
active: Potency [11] 27.3 µM | Potency [13] 6.12 µM

CC(C(=O)O)c1ccc(C(=O)c2ccccc2)s1 (stereo not drawn)
inactive: fluorescence, % of fluorescein [1] 0.0614% [at 18.6 µM] | fluorescence, % of fluorescent control [2] -0.0527% [at 18.6 µM] | activity change [3] -0.0099% [at 18.6 µM] | fluorescence, % of fluorescent control [4] -0.0875% [at 18.6 µM] | fluorescence, % of Rose Bengal [5] 0.261% [at 18.6 µM] | fluorescence, % of fluorescent control [6] -0.006% [at 18.6 µM] | fluorescence, % of fluorescein control [18] 0.146% [at 18.6 µM] | fluorescence, % of fluorescent control [7] 0.0098% [at 18.6 µM] | Potency [10] | Potency [11] | Potency [12] | Potency [13] | Potency [19] | Potency [16] | Potency [17]

O=S1(=O)N=C(O)c2ccccc21
inactive: outcome [1] | Potency [2] | outcome [3] | outcome [4] | outcome [5] | Potency [6] | outcome [18] | Potency [7] | Potency [11] | Potency [12] | Potency [13] | Potency [15] | Potency [16]

C=C(C)C(=O)OCCN(C)C
inactive: outcome [1] | Potency [2] | outcome [3] | outcome [4] | outcome [5] | Potency [6] | Potency [7] | Potency [10] | Potency [11] | Potency [12] | Potency [13] | Potency [15] | Potency [16] | Potency [17]

Cc1ccc(C(=O)C(C)CN2CCCCC2)cc1 (stereo not drawn)
inactive: outcome [1] | Potency [2] | outcome [3] | outcome [4] | outcome [5] | Potency [6] | outcome [18] | Potency [7] | Potency [10] | Potency [16] | Potency [17]
active: Potency [11] 23.7 µM and 26.6 µM | Potency [12] 29.8 µM | Potency [13] 26.6 µM

CN1CCC(OC(c2ccccc2)c2ccccc2)CC1
inactive: fluorescence, % of fluorescein [1] -0.132% [at 18.6 µM] | fluorescence, % of fluorescent control [2] -0.231% [at 18.6 µM] | activity change [3] -0.251% [at 18.6 µM] | fluorescence, % of fluorescent control [4] 0.167% [at 18.6 µM] | fluorescence, % of Rose Bengal [5] 0.0772% [at 18.6 µM] | fluorescence, % of fluorescent control [6] -0.163% [at 18.6 µM] | fluorescence, % of fluorescent control [7] -0.0097% [at 18.6 µM] | Potency [8] | Potency [9] | Potency [10] | Potency [14] | Potency [15]
active: Potency [11] 11.4 µM | Potency [12] 12.7 µM | Potency [13] 11.4 µM
